Data on 35 compounds can be found in PubChem BioAssay.

Each structure is given as a SMILES string. Activity calls are given as the source filed them.

Chain of NADPH oxidase 4 (Homo sapiens) (Q9NPH5 whole entry, looked up): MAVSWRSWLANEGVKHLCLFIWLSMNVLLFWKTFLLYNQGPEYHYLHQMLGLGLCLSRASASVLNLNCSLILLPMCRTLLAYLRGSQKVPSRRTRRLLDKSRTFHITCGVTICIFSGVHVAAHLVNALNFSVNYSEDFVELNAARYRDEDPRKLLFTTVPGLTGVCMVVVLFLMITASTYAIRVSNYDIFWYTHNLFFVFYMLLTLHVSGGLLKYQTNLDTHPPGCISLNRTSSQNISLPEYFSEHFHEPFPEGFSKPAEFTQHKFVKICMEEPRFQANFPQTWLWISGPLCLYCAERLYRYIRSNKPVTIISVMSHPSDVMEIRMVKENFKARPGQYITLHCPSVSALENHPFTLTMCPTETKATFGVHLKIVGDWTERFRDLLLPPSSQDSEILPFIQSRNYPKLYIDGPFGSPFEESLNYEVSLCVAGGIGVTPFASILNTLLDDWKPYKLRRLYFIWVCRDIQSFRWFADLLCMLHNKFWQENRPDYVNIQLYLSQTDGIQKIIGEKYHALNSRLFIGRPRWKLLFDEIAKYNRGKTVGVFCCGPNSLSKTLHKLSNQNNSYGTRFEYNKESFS

The target of the first assay is NADPH oxidase 2 (Homo sapiens) (UniProt P04839). As to the kind of experiment: NOX2-dependent H2O2 signal modulators, primary screen, NOX inhibitor project, cell-based, HEK293-NOX2, PMA-stimulated, Amplex Red fluorescence (AID 1159). Further: test concentration not given here. Particulars: 45 min, higher = more signal, called active from +8 up or from −8 down.
Chain of NADPH oxidase 2 (Homo sapiens) (P04839 whole entry, looked up): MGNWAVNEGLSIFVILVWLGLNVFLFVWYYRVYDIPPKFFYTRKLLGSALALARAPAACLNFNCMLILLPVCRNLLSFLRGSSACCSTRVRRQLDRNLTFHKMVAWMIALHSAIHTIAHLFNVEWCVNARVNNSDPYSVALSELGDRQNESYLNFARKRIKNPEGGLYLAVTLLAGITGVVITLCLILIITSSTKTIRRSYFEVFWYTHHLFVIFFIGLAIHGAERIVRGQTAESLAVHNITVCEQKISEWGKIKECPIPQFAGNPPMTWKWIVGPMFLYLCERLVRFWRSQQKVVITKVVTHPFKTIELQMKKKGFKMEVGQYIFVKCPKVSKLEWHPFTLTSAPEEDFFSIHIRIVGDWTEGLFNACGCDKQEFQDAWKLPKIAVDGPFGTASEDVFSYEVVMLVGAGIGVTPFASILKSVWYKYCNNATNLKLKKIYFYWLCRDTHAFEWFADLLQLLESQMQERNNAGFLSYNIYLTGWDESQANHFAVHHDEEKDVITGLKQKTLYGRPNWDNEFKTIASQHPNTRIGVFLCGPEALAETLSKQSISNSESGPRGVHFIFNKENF
Take `O=C1C2C=CC(C(O)c3ccc([N+](=O)[O-])cc3)N(Nc3ccccc3)C2C(=O)N1c1ccccc1` (stereo unspecified): the z-score is -2.02 (inactive).

Turning to `C=C(CCCC)C(=O)CC[C@H](OC(C)=O)c1ccccc1OCCO`, the z-score was -1.56 (inactive).

As for `C=C(COC)/C(=C/C[C@H](OC(=O)c1ccncc1)c1ccc(OCCO)cc1)c1cc(C(=O)OC)ccc1OC`, the z-score is -3.16 (inactive).

On to `COC(=O)[C@@]1(Cc2ccc(OC)cc2)[C@@H]2[C@@H](CC(=O)[C@H]2CC(=O)C(=O)N2CCCC2)CN1C(=O)c1ccccc1`, for which the z-score was -0.204 (inactive).

Turning to `CCOC(=O)C[C@H]1[C@H](OC(=O)c2ccc(-c3ccccc3)cc2)[C@@H](NC(=O)CC(C)C)c2cc(OCCCO)ccc2N1C(=O)Cc1ccc(OC)cc1`, the z-score is -0.521 (inactive).

On to `C=CCN1C(=O)[C@]2(O[C@H](CCn3cc([C@H](O)c4ccccc4)nn3)[C@@H]([Si](C)(C)c3ccc(OC)cc3)[C@@H]2C)c2cc(N3C(=O)c4cccc5cccc3c45)ccc21`, for which the z-score was 1.06 (inactive).

A further assay has as its target NADPH oxidase 4 (Homo sapiens) (UniProt Q9NPH5). The experiment in a line: NOX4-dependent H2O2 signal modulators, primary screen, NOX inhibitor project, cell-based, HEK293-NOX4, tetracycline-induced, Amplex Red fluorescence (AID 1160). The conditions noted are these: 45 min, higher = more signal, called active from +8 up or from −8 down.
Consider `CCCC[C@@H](O)C1=C(COC)Cn2c(=O)n(-c3ccccc3)c(=O)n2[C@H]1CO`, for which the z-score was 0.208 (inactive).

Turning to `CCN(CC)c1ccc(N2CC=CC34O[C@@H]5C=CCOC(=O)[C@@H]5[C@H]3C(=O)N(CCCO)[C@@H]4C2=O)cc1` (stereo partly specified), the z-score was -0.497 (inactive).

`COCCOC(=O)N1C(=O)[C@@]2(c3cc(C#CCC(C(=O)OC)C(=O)OC)ccc31)[C@H](c1ccc(OCCO)cc1)N1[C@H](c3ccccc3)[C@H](c3ccccc3)OC(=O)[C@H]1[C@@H]2C(=O)N1CCCCCCC1`: the z-score was 0.397 (inactive).

For `CCOC(=O)C1=CC[C@@H](c2ccc(F)cc2)N(S(=O)(=O)c2ccc(C)cc2)[C@H]1c1ccc([N+](=O)[O-])cc1`, the z-score was 0.856 (inactive).

For the compound `COC(=O)c1c(CC[C@@H](CO)NC(=O)N[C@@H](Cc2ccccc2)Cn2cc(-c3cncn3C)nn2)oc(C(C)=O)c1C(=O)OC`, the z-score is -2.01 (inactive).

Take `O=C(NCCO)C1=C[C@H](Oc2ccccc2I)[C@@H](O)[C@H](NCc2ccc(F)cc2)C1`: the z-score is -0.89 (inactive).

As to `CCCCN1CC=CC23O[C@@H]4/C=C\CCC(C)OC(=O)C4[C@H]2C(=O)N(C(C)CO)[C@@H]3C1=O` (stereo partly specified), the z-score is -0.42 (inactive).

As to `CC(C)C[C@@H]1NC(=O)C([C@@H](C)OCc2ccccc2)NC(=O)[C@@]23C(=O)N[C@@H](Cc4ccccc4)C2[C@H](C)[C@@]2(C)O[C@H]2C3/C=C/CC/C=C/CNC1=O` (stereo partly specified), the z-score was 0.98 (inactive).

As to `COCCOC(=O)N1C(=O)[C@@]2(c3cc(C#CCCO)ccc31)[C@H](C(=O)N1CCc3cc(OC)c(OC)cc3C1)[C@H]1C(=O)O[C@H](c3ccccc3)[C@H](c3ccccc3)N1[C@@H]2c1ccccc1OCCO`, the z-score was 1.7 (inactive).

Regarding `COc1ccc([Si](C)(C)[C@H]2[C@H](CC(=O)N3Cc4ccccc4C[C@H]3CO)O[C@@]3(C(=O)N(Cc4cccc(N5C(=O)c6cccc7cccc5c67)c4)c4ccccc43)[C@@H]2C)cc1`, the z-score was -0.0145 (inactive).

Regarding `CN1C(=O)C2C(C1=O)C1C=C(c3ccc(CO)cc3)C2C(c2cccs2)N1C` (stereo unspecified), the z-score is -1.96 (inactive).

For the compound `CC(C)CNC(=O)[C@@]1(C)c2ccccc2C(=O)N(Cc2cc(F)cc(C(F)(F)F)c2)[C@H]1c1ccc(CO)cc1`, the z-score is 0.261 (inactive).

Turning to `COc1ccc([Si](C)(C)[C@H]2[C@H](CCO)O[C@@]3(C(=O)N(Cc4ccc(N5CCOC5=O)cc4)c4ccccc43)[C@@H]2C)cc1`, the z-score was 1.75 (inactive).

In the case of `CCCC=C(CCC)[C@@H](NC(=O)c1ccco1)c1ccc(C(=O)OC)cc1`, the z-score is 1.46 (inactive).

As to `CO[C@H]1O[C@H](CO)[C@@H](OC(=O)Nc2ccc(C(F)(F)F)cc2)[C@H](OC(=O)Nc2ccccc2-c2ccccc2)[C@@H]1OC(=O)Nc1ccccc1-c1ccccc1`, the z-score is -0.549 (inactive).

Regarding `CC[C@H](C)C(=O)O[C@H]1CC[C@]2(C)C3=C(CCC2C1(C)C)[C@]1(C)CC[C@H]([C@H](C)CCCC(C)C)[C@@]1(C)CC3` (stereo partly specified), the z-score is -0.0141 (inactive).

With `COCCn1c(C(=O)N2CCCC2)cc2c1C[C@H]1CN(C(=O)c3ccccc3)[C@@](Cc3ccccc3)(C(=O)OC)[C@@H]21`, the z-score is -0.6 (inactive).

Take `C[C@]1(C(=O)NCC(F)(F)F)c2ccccc2C(=O)N(Cc2ccc(OC(F)(F)F)cc2)[C@H]1c1ccc(CO)cc1`: the z-score is -0.0975 (inactive).

With `CN(C)CCCNC(=O)[C@@H]1c2ccccc2C(=O)N(C2Cc3ccccc3C2)[C@H]1c1ccc(CO)cc1`, the z-score is 1.25 (inactive).

In the case of `Cc1c(NC(=O)/C(C#N)=C/c2ccc(Cl)cc2)c(=O)n(-c2ccccc2)n1C`, the z-score was -0.376 (inactive).

Consider `C=CCC(OC(C)=O)[C@@H]1[C@@H](N(Cc2ccc(-c3ccccc3)cc2)C(=O)c2cccc3ccccc23)c2cc(OCCCO)ccc2N1C(=O)c1ccc2ccccc2c1` (stereo partly specified), for which the z-score was -0.572 (inactive).

Regarding `COCCOC(=O)N1C(=O)[C@@]2(c3ccccc31)[C@H](c1ccc(OCCO)cc1)N1[C@H](c3ccccc3)[C@H](c3ccccc3)OC(=O)[C@H]1[C@@H]2C(=O)N1CCN(c2ncccn2)CC1`, the z-score is 0.262 (inactive).

As for `C=C(/C(=C/C[C@@H](OC(C)=O)c1ccccc1OCCO)c1cc(C(=O)OC)ccc1OC)C(C)C`, the z-score is -0.286 (inactive).

Regarding `CCCC[C@H]1OB(O)C[C@H]2C1=C(COC)C[C@H]1C(=O)C=CC(=O)[C@H]12`, the z-score is -0.663 (inactive).

Consider `COc1ccc(NC(=O)O[C@H]2[C@H](OC(=O)Nc3ccc4c(c3)OCO4)[C@H](OC(=O)Nc3ccc4c(c3)OCO4)[C@@H](OC)O[C@@H]2CO)cc1`, for which the z-score was -0.399 (inactive).

Consider `C=CCN1C(=O)[C@]2(O[C@H](CCO)[C@@H]([Si](C)(C)c3ccc(OC)cc3)[C@@H]2C)c2ccccc21`, for which the z-score was -0.0158 (inactive).

In the case of `COC(=O)[C@]1(CO)N=C(c2ccc(OCCCO)cc2)O[C@@H]1c1ccccc1CN=[N+]=[N-]`, the z-score was -0.0289 (inactive).

Regarding `COc1cccc(OC)c1C(=O)O[C@H]1[C@@H]2OC(=O)[C@H](Cc3cccc(Br)c3)C/C=C/C[C@@H](Cc3cccc(Br)c3)C(=O)O[C@H]2[C@@H](OC)O[C@@H]1CO`, the z-score is -0.0533 (inactive).

On to `COCCOC(=O)N1C(=O)[C@@]2(c3cc(C#CC4(O)CCCCCC4)ccc31)[C@H](C(=O)NC[C@H](O)c1ccccc1)[C@H]1C(=O)O[C@H](c3ccccc3)[C@H](c3ccccc3)N1[C@@H]2c1ccc(O)cc1`, for which the z-score is 1.02 (inactive).

As for `O=C1C2C=CC(C(O)c3ccc([N+](=O)[O-])cc3)N(Nc3ccccc3)C2C(=O)N1c1ccccc1` (stereo unspecified), the z-score is -4.69 (inactive).

As for `C=C(CCCC)C(=O)CC[C@H](OC(C)=O)c1ccccc1OCCO`, the z-score is -0.397 (inactive).

Take `C=C(COC)/C(=C/C[C@H](OC(=O)c1ccncc1)c1ccc(OCCO)cc1)c1cc(C(=O)OC)ccc1OC`: the z-score was -1.49 (inactive).

Turning to `COC(=O)[C@@]1(Cc2ccc(OC)cc2)[C@@H]2[C@@H](CC(=O)[C@H]2CC(=O)C(=O)N2CCCC2)CN1C(=O)c1ccccc1`, the z-score is 0.65 (inactive).

For `CCOC(=O)C[C@H]1[C@H](OC(=O)c2ccc(-c3ccccc3)cc2)[C@@H](NC(=O)CC(C)C)c2cc(OCCCO)ccc2N1C(=O)Cc1ccc(OC)cc1`, the z-score is 1.12 (inactive).

Consider `C=CCN1C(=O)[C@]2(O[C@H](CCn3cc([C@H](O)c4ccccc4)nn3)[C@@H]([Si](C)(C)c3ccc(OC)cc3)[C@@H]2C)c2cc(N3C(=O)c4cccc5cccc3c45)ccc21`, for which the z-score was 1.11 (inactive).
